Measurements reported in PubChem BioAssay (EPA / NIEHS).
Records with an inconclusive call do not appear. Active and inactive are the calls of the source. Rule for the calls, unless noted: active = hit-call score of the fitted dose curve at least 0.9, where 1 is the maximum; inactive = score below 0.9.

Key:
[1] = molecular target: Oxysterols receptor LXR-beta (Homo sapiens) (UniProt P55055); assay: ATG_LXRb_TRANS: Attagene TRANS-FACTORIAL HepG2 Assay for human Liver X Receptor beta (LXRb) (AID 2282981; active = hit-call score of the fitted dose curve at least 0.9, where 1 is the maximum); settings: HepG2 Attagene TRANS GAL4-LXRb reporter, mRNA
Outline: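 Multiplexed reporter assay, HepG2, 24 h dosing. Fluorescence of labelled RT-PCR products after capillary electrophoresis gives transcript level; positive fitting direction relative to DMSO.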

[2] = ATG_M_06_TRANS: Attagene TRANS-FACTORIAL HepG2 Assay for M06 Transcription Factor (Internal Marker) (AID 2282983; active = hit-call score of the fitted dose curve at least 0.9, where 1 is the maximum); settings: HepG2 Attagene TRANS M06 internal marker reporter
Outline: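 In this multiplexed HepG2 system, compounds are incubated 24 h with cells carrying GAL4-UAS reporter units. Reporter RNA is amplified and resolved by capillary electrophoresis, and induction is scored against DMSO.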

[3] = molecular target: Nuclear receptor subfamily 4 group A member 2 (Homo sapiens) (UniProt P43354); assay: ATG_NURR1_TRANS: Attagene TRANS-FACTORIAL HepG2 Assay for human Nuclear Receptor Related Protein 1 (NURR1) (AID 2282985; active = hit-call score of the fitted dose curve at least 0.9, where 1 is the maximum); settings: HepG2 Attagene TRANS reporter, mRNA readout
Outline: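 Endpoint: reporter mRNA increase relative to DMSO. HepG2 cells transfected with reporter units, treated 24 h; RNA processed by RT-PCR, labelling, HpaI digestion and capillary electrophoresis.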

[4] = molecular target: Transcriptional activator Myb (Homo sapiens) (UniProt P10242); assay: ATG_Myb_CIS: Attagene CIS-FACTORIAL HepG2 Assay for human Myeloblastosis (Myb) Proto-Oncogene Transcription Factor (AID 2282986); settings: HepG2 Attagene CIS-FACTORIAL Myb reporter transcription; actives raise or lower the signal
Outline: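 HepG2, transient MRTU transfection (cis-element promoters, endogenous TF activity), 24 h compound exposure. Readout: reporter mRNA via RT-PCR, 6-FAM labeling, HpaI digest, capillary electrophoresis. Gain/loss fit vs DMSO.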

[5] = molecular target: Nuclear respiratory factor 1 (Homo sapiens) (UniProt Q16656); assay: ATG_NRF1_CIS: Attagene CIS-FACTORIAL HepG2 Assay for human Nuclear Respiratory Factor 1 (NRF1) Orphan Gene (AID 2282987); settings: HepG2 NRF1 cis-element reporter, Attagene multiplex; actives raise or lower the signal
Outline: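 Endogenous NRF1-driven reporter transcription measured in transiently transfected human HepG2 liver cells. Readout: reporter mRNA by RT-PCR and capillary electrophoresis with fluorescence detection, 24 h post-dosing. Gain or loss of signal fitted relative to DMSO baseline.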

[6] = ATG_NFI_CIS: Attagene CIS-FACTORIAL HepG2 Assay for human Nuclear Factor I (NFI) (AID 2282989); settings: HepG2 cis-regulatory reporter, NFI response element transcription; actives raise or lower the signal
Outline: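 Multiplexed cis-reporter system in human HepG2 cells reports native TF activity as reporter mRNA induction 24 h post-dose. Fragments labelled with 6-FAM, HpaI-digested and resolved by capillary electrophoresis; activity fitted both directions versus DMSO.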

[7] = molecular target: Myc proto-oncogene protein (Homo sapiens) (UniProt P01106); assay: ATG_Myc_CIS: Attagene CIS-FACTORIAL HepG2 Assay for human Myelocytomatosis (Myc) Proto-Oncogene Transcription Factor (AID 2282990); settings: HepG2, Attagene cis-reporter transcription factor activity; actives raise or lower the signal
Outline: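 Read-out: fluorescent reporter mRNA fragments resolved by capillary electrophoresis after RT-PCR. Human HepG2 liver cells carried transfected cis-element reporter units and were dosed for 24 h. Gain or loss of signal fitted relative to DMSO baseline.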

[8] = ATG_NRF2_ARE_CIS: Attagene CIS-FACTORIAL HepG2 Assay for human Nuclear Factor Erythroid 2 Related Factor 2 (NFR2) response to Antioxidant Response Elements (ARE) (AID 2282992); settings: HepG2 Attagene ARE/NRF2 reporter, transcription factor activity; actives raise or lower the signal
Outline: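 Readout: reporter mRNA quantified by RT-PCR plus FAM-labelled primer extension, HpaI digestion and capillary electrophoresis, 24 h after dosing transfected HepG2 cells. Gain or loss of signal is fitted bidirectionally against DMSO baseline.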

[9] = ATG_Oct_MLP_CIS: Attagene CIS-FACTORIAL HepG2 Assay for human Octamer-Binding Transcription Factor (Oct) (AID 2282993); settings: HepG2 Attagene cis-factorial Oct reporter, mRNA; actives raise or lower the signal
Outline: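 After 24 h compound exposure, transfected HepG2 cells were lysed for total RNA; reporter-specific cDNA was PCR-amplified, fluorescently labelled and sized by capillary electrophoresis. Bidirectional curve fitting used DMSO as baseline.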

[10] = molecular target: Cellular tumor antigen p53 (Homo sapiens) (UniProt P04637); assay: ATG_p53_CIS: Attagene CIS-FACTORIAL HepG2 Assay for human p53 Transcription Factor (AID 2282994); settings: HepG2 p53 cis-element reporter, Attagene mRNA; actives raise or lower the signal
Outline: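 Read-out: reporter mRNA by RT-PCR plus capillary electrophoresis with fluorescence detection. Human HepG2 liver cells carried transfected multi-reporter cis-element constructs, dosed 24 h. Gain or loss of signal fitted bidirectionally against DMSO control.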

[11] = BSK_3C_TissueFactor: BioMAP Diversity Plus: 3C Assay for Tissue Factor Biomarker Activity (AID 2282997); settings: BioMAP 3C HUVEC, tissue factor biomarker readout; actives raise or lower the signal
Outline: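 Readout: Tissue Factor ELISA. Cells: human primary umbilical vein endothelium. Time: 24 h after dosing. Analysis: bidirectional fit, DMSO baseline.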

[12] = BSK_3C_uPAR: BioMAP Diversity Plus: 3C Assay for Urokinase-type plasminogen activator receptor (uPAR) Biomarker Activity (AID 2282998); settings: BioMAP 3C HUVEC, uPAR biomarker ELISA; actives raise or lower the signal
Outline: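 Values derive from bidirectional curve fitting relative to DMSO, which served as baseline of activity. uPAR was measured by ELISA in human umbilical vein endothelial primary cultures 24 h after compound addition.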

[13] = BSK_3C_VCAM1: BioMAP Diversity Plus: 3C Assay for Vascular cell adhesion molecule 1 (VCAM1) Biomarker Activity (AID 2282999); settings: BioMAP 3C HUVEC, VCAM1 ELISA, cytokine-stimulated; actives raise or lower the signal
Outline: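 HUVEC primary cells, 24 h compound exposure; VCAM-1 by ELISA; gain/loss of signal fitted bidirectionally vs DMSO baseline.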

[14] = ATG_M_32_TRANS: Attagene TRANS-FACTORIAL HepG2 Assay for M32 Transcription Factor (Internal Marker) (AID 2282984; active = hit-call score of the fitted dose curve at least 0.9, where 1 is the maximum;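 note: transcript level of a background control reporter unit measured by RT-PCR and capillary electrophoresis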); settings: HepG2 Attagene TRANS M32 internal marker reporter
Outline: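 Internal-marker readout from a multiplexed transcription reporter panel. HepG2 cells were transfected with GAL4-UAS reporter units, treated 24 hours, and reporter transcript levels determined by fluorescence after RT-PCR and capillary separation.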

[15] = ATG_NF_kB_CIS: Attagene CIS-FACTORIAL HepG2 Assay for human Nuclear Factor Kappa B (NF-kB) (AID 2282991); settings: HepG2 Attagene cis-factorial NF-kB reporter mRNA; actives raise or lower the signal
Outline: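 Read-out: reporter transcript levels quantified by RT-PCR plus capillary electrophoresis of 6-FAM-labelled, HpaI-cut fragments. Transfected HepG2 cells, 24 h compound exposure, endogenous NF-kB-driven cis element; gain or loss scored versus DMSO.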

[16] = molecular target: Bile acid receptor (Homo sapiens) (UniProt Q96RI1); assay: ATG_FXR_TRANS: Attagene TRANS-FACTORIAL HepG2 Assay for Farnesoid X Receptor (FXR) (AID 2282979; active = hit-call score of the fitted dose curve at least 0.9, where 1 is the maximum;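 note: hits raise reporter mRNA above DMSO so AC50 marks FXR activation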); settings: HepG2 Attagene TRANS FXR-GAL4 reporter transcription
Outline: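 HepG2 cells transiently transfected with reporter constructs in which a chimeric FXR-GAL4 protein drives a GAL4-UAS reporter; 24 h compound exposure. Reporter mRNA measured by RT-PCR, FAM labelling, HpaI digestion and capillary electrophoresis; gain-of-signal versus DMSO.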

[17] = molecular target: Hepatocyte nuclear factor 4-alpha (Homo sapiens) (UniProt P41235); assay: ATG_HNF4a_TRANS: Attagene TRANS-FACTORIAL HepG2 Assay for human Hepatocyte Nuclear Factor 4 alpha (HNF4a) (AID 2282982; active = hit-call score of the fitted dose curve at least 0.9, where 1 is the maximum); settings: HepG2 HNF4a transactivation reporter, mRNA readout
Outline: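 Endpoint reflects transcriptional activation of a GAL4-UAS reporter by an HNF4a-GAL4 chimera in transfected HepG2 cells, 24 h post-dosing. Fluorescence from RT-PCR products separated by capillary electrophoresis; DMSO baseline.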

[18] = molecular target: Oxysterols receptor LXR-alpha (Homo sapiens) (UniProt Q13133); assay: ATG_LXRa_TRANS: Attagene TRANS-FACTORIAL HepG2 Assay for human Liver X Receptor alpha (LXRa) (AID 2282980; active = hit-call score of the fitted dose curve at least 0.9, where 1 is the maximum); settings: HepG2 Attagene TRANS reporter, LXRa transactivation
Outline: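 HepG2 cells were transiently transfected with multiplexed reporter units driven by chimeric LXRa–GAL4 fusion proteins, then dosed for 24 h. Reporter mRNA was quantified by RT-PCR, fluorescent labelling and capillary electrophoresis; gain of signal fitted against DMSO baseline.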

Measured: AC50

Sequence of Cellular tumor antigen p53 (Homo sapiens) (P04637 whole entry, looked up): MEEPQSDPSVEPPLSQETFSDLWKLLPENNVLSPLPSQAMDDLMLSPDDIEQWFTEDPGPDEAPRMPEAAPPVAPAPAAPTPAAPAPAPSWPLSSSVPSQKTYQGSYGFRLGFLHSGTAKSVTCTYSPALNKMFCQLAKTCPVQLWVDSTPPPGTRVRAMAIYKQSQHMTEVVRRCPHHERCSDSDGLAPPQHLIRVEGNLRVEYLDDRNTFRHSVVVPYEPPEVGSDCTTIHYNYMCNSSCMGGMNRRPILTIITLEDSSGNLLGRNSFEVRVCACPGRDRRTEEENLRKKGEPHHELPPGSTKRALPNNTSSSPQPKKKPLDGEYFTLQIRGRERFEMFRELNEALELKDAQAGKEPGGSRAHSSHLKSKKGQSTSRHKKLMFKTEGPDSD
Sequence of Oxysterols receptor LXR-alpha (Homo sapiens) (Q13133 whole entry, looked up, the tested form may be a part): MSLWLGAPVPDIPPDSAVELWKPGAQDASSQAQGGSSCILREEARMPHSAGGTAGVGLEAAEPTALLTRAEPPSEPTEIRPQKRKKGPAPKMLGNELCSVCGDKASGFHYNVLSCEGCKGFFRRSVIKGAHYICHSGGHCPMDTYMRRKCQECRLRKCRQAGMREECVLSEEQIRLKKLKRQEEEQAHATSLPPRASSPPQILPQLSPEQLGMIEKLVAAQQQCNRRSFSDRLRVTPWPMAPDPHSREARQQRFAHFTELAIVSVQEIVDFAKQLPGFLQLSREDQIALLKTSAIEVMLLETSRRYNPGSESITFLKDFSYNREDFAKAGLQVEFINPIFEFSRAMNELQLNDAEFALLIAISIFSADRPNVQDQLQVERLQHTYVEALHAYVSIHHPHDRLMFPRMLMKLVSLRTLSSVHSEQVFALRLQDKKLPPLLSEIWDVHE
Sequence of Hepatocyte nuclear factor 4-alpha (Homo sapiens) (P41235 whole entry, looked up, the tested form may be a part): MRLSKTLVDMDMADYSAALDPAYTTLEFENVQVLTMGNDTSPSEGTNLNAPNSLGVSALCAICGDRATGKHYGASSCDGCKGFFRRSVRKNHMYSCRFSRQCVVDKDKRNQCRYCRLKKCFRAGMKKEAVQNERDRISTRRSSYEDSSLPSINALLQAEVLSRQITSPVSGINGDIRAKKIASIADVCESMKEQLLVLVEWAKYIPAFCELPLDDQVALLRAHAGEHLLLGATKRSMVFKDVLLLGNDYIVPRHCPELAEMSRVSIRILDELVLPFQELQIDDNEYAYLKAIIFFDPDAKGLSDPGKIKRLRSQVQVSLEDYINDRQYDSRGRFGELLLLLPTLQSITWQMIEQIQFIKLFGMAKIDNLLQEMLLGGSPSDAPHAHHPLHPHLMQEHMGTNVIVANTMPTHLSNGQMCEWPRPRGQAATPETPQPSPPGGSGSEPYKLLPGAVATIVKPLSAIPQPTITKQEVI
Sequence of Transcriptional activator Myb (Homo sapiens) (P10242 whole entry, looked up): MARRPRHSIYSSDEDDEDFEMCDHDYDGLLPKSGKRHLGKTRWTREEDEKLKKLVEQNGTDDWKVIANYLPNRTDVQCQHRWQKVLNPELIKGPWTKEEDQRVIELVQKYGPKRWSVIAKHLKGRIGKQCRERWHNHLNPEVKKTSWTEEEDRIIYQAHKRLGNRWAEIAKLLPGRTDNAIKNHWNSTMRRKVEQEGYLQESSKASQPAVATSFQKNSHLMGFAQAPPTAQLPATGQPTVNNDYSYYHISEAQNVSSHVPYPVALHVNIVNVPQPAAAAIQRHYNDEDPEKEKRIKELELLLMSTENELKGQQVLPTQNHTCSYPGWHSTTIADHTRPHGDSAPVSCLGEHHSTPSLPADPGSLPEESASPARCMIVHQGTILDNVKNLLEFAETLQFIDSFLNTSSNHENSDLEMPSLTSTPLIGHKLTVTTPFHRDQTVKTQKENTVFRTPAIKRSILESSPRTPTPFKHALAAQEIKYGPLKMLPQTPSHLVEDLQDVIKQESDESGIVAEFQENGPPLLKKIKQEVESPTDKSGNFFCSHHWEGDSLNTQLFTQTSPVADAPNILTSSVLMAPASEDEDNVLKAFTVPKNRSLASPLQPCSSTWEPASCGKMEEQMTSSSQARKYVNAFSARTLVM
Sequence of Bile acid receptor (Homo sapiens) (Q96RI1 whole entry, looked up, the tested form may be a part): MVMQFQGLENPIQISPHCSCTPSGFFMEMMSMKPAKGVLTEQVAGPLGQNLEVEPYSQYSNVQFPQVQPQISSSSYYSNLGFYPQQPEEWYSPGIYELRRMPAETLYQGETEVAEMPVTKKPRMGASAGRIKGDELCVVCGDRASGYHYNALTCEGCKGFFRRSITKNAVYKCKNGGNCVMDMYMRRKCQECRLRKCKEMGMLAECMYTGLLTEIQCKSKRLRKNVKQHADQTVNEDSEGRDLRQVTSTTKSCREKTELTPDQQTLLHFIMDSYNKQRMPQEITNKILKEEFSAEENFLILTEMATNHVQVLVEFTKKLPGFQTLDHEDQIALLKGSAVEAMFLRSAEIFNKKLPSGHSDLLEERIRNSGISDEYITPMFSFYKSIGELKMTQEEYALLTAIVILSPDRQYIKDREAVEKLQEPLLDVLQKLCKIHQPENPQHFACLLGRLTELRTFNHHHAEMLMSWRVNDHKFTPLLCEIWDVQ
Sequence of Nuclear respiratory factor 1 (Homo sapiens) (Q16656 whole entry, looked up): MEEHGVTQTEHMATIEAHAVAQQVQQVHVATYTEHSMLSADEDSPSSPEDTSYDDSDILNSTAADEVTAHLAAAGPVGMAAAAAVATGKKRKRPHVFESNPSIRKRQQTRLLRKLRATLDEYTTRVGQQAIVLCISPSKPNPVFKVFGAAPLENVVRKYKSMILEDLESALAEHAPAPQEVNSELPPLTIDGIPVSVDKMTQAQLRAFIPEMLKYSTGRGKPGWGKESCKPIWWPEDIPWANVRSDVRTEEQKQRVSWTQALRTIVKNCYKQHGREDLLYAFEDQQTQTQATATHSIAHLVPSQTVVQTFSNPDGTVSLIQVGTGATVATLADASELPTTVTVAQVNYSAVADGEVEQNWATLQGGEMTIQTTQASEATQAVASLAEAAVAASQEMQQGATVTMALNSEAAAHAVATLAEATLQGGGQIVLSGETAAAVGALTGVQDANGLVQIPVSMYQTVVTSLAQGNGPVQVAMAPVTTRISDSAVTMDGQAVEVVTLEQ
Sequence of Oxysterols receptor LXR-beta (Homo sapiens) (P55055 whole entry, looked up, the tested form may be a part): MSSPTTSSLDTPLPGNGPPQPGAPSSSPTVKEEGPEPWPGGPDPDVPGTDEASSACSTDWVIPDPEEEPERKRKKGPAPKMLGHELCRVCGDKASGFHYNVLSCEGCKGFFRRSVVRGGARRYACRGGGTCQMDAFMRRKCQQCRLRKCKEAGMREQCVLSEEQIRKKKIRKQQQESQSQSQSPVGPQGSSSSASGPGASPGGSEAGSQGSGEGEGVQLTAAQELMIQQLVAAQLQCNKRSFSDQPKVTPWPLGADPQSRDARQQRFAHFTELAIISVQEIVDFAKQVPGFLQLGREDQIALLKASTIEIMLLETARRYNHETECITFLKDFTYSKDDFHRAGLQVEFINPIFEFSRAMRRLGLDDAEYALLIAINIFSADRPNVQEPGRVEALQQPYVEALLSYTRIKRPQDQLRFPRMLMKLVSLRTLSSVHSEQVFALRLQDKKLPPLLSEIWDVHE
Sequence of Myc proto-oncogene protein (Homo sapiens) (P01106 whole entry, looked up, the tested form may be a part): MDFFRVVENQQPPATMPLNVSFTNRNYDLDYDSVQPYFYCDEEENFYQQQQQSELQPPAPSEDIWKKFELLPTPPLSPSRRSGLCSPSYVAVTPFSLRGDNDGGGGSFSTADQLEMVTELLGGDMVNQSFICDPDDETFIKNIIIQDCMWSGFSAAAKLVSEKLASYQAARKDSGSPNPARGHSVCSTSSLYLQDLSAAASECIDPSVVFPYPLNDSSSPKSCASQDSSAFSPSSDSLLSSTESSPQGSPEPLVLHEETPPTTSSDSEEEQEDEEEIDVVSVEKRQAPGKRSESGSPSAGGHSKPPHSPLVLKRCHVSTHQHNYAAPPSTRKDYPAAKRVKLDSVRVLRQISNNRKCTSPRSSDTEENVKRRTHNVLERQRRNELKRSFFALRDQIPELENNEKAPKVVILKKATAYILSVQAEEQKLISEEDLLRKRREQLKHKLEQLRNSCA
Sequence of Nuclear receptor subfamily 4 group A member 2 (Homo sapiens) (P43354 whole entry, looked up): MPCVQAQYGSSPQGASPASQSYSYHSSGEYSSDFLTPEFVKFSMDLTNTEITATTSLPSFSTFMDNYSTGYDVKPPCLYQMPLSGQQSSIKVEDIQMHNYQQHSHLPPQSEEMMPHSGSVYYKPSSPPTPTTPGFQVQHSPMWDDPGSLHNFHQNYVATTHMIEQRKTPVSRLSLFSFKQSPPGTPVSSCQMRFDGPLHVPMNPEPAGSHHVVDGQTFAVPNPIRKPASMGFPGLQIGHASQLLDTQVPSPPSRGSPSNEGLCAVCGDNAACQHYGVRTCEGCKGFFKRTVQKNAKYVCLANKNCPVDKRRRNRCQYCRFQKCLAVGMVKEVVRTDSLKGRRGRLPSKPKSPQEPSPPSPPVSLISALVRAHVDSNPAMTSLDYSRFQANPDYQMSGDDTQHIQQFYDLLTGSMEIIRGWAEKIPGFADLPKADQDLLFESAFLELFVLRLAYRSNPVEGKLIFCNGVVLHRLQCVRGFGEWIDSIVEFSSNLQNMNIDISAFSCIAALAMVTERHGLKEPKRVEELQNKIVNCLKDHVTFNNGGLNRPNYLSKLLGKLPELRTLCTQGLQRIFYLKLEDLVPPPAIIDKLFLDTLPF

C=CN1CCCC1=O
not listed: [14] | [15] | [16] | [17] | [18]
inactive: all other assays above

NC(=O)N1c2ccccc2C=Cc2ccccc21
not listed: [2] | [3] | [5] | [10] | [16] | [17] | [18]
inactive: all other assays above

CCCCCCCCCC
not listed: [1] | [2] | [3] | [14] | [18]
inactive: all other assays above

Cn1cc[nH]c1=S
not listed: [1] | [3] | [5] | [16] | [17] | [18]
inactive: all other assays above

CCOC(N)=O
not listed: [1] | [3] | [5] | [15] | [16] | [17] | [18]
inactive: all other assays above

O=S1(=O)CCCO1
not listed: [1] | [3] | [15] | [16] | [18]
inactive: all other assays above

Nc1ccn([C@@H]2O[C@H](CO)[C@@H](O)[C@@H]2O)c(=O)n1
not listed: [2] | [3] | [10] | [14] | [15] | [16] | [17]
inactive: all other assays above

CC(C)CCCCCCOC(=O)C1CCCCC1C(=O)OCCCCCCC(C)C (configuration not stated)
not listed: [3] | [5] | [10] | [14] | [17] | [18]
inactive: all other assays above

CCCCCCCCCCCCCCO
inactive: [1] | [14] | [5] | [15] | [8] | [9] | [10]
active: [4] 168 µM | [6] 179 µM | [7] 166 µM | [11] 36.6 µM | [12] 34.4 µM | [13] 32.8 µM

COS(C)(=O)=O
not listed: [1] | [2] | [3] | [10] | [14] | [16]
inactive: all other assays above

CC(C)CC(C)O (configuration not stated)
not listed: [1] | [2] | [3] | [10] | [14] | [16] | [18]
inactive: all other assays above

CC(=O)c1ccccc1
not listed: [2] | [3] | [14] | [16] | [18]
inactive: all other assays above

CCCCCCCCCCCCCCCCOS(=O)(=O)O
active: [6] 24.6 µM | [8] 27.3 µM | [10] 24.9 µM
not listed: [2] | [3] | [5] | [15] | [17] | [18]
inactive: all other assays above

c1ccc2ncccc2c1
not listed: [2] | [5] | [15] | [16]
inactive: all other assays above
